High-throughput results from PubChem.
Sm TGR block: blocks Schistosoma mansoni thioredoxin glutathione reductase; 360,000 tested, 3% active; Potency, µM (titrated, usually from 114 µM), for inactives: at the highest dose activity change, negative = inhibition, hits mostly inhibitors; purified TGR, DTNB reduction, TNB absorbance 405 nm; Q962Y6; AID 485364; also: potency is read from the fitted curve at half-maximal effect; % is scaled to controls: 0 for no effect and ±100 for the full control effect; nearly all actives have a fitted effect of over 60% in size
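Kinetic colorimetric format: TGR-catalysed, NADPH-driven DTNB reduction monitored via TNB absorbance. Enzyme dispensed at 20 nM; compound exposure 15 min at room temperature before reaction start.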
Pf growth 48h: P. falciparum growth inhibition at 48 hours (one generation); P. falciparum luciferase growth in erythrocytes, 48 h; Potency, µM (highest dose often 28.7 µM), without a hit: at the top dose activity change, negative = inhibition, most hits filed as inhibitors; 310,000 tested, 5.9% active; also: potency is read from the fitted curve at half-maximal effect; % is scaled to controls: 0 for no effect and ±100 for the full control effect
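Compounds are pin-transferred into medium, infected erythrocytes (2% hematocrit, 0.1% parasitemia final) are added, and plates sit one parasite generation at 37 C in 5% CO2. Detection reagent is then added and luminescence measured.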
SARS PLpro yeast: SARS-CoV PLP inhibition in yeast. S. cerevisiae expressing SARS-CoV PLpro, growth rescue. Potency, µM (series often up to 32.9 µM), without a hit: top-dose activity, positive = growth rescue, usual class: activators. 330,000 tested, 0.19% active. AID 485353; calls by dose curve; also: potency is read from the fitted curve at half-maximal effect; 0% is about no effect; nearly all actives have a fitted effect of over 55% in size
HCV inhibitor: blocks hepatitis C virus; AID 651820; Huh7.5.1 HCVcc-Cre infection, luciferase reporter, 44 h; Potency, µM (series often up to 41.8 µM), without a hit: at the highest dose activity change, negative = inhibition, most hits filed as inhibitors; 340,000 tested, 3.4% active; also: potency is read from the fitted curve at half-maximal effect; % is scaled to controls: 0 for no effect and ±100 for the full control effect
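HCVcc-Cre virus at an moi near 0.5 was added right after compound to cells cultured 4 h from seeding (1,000 cells/well). Luciferase activity was determined 44 h later, 15 min after substrate addition at RT.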
HCMV antiviral: blocks human cytomegalovirus replication. HFF cells, HCMV-luciferase reporter, 72 h; stronger effect = lower value. activity change, negative = inhibition, % at 57.5 µM. 410,000 tested, 4.5% active. AID 1259415; in the data active = activity change below about -60%; inconclusive = no clear call, values can overlap the other calls; inactive = above about -39%; also: % is scaled to controls: 0 for no effect and ±100 for the full control effect
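HFF cells seeded 16 h at 37C, treated with compounds, infected with luciferase-reporter HCMV at MOI 1 PFU/cell; luciferase read at 72 h post infection, normalized to buffer-only and Salinomycin controls.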
Pf growth 96h: P. falciparum growth inhibition at 96 hour, primary screen for plastid delayed-death inhibitors. AID 504834. 320,000 tested, 6.9% active. P. falciparum luciferase reporter growth, 96 h. Potency, µM (top dose mostly 28.7 µM), without a hit: at the highest dose activity change, negative = inhibition, most hits filed as inhibitors; also: potency is read from the fitted curve at half-maximal effect; % is scaled to controls: 0 for no effect and ±100 for the full control effect
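P. falciparum expressing integrated firefly luciferase, in erythrocytes at 2% hematocrit, 0.05% parasitemia, incubated with compounds 96 h at 37 C, 5% CO2. Growth inhibition read as loss of luminescence; two-generation exposure targets delayed-death apicoplast inhibitors.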
An asterisk follows results filed as active; ? = inconclusive; · = no result shown. Compounds with a hit are over-represented: about 15% of the library has one in this group of screens. Unless noted, calls follow the shape of the dose curve; as a rule, active = well fitted curve in the direction sought with a large enough effect; inconclusive = small, poorly fitted or top-dose-only effect, or another doubt; inactive = no such curve, though single readings can be large; an effect the other way counts as inactive or inconclusive.

SMILES | Sm TGR block | Pf growth 48h | SARS PLpro yeast | HCV inhibitor | HCMV antiviral | Pf growth 96h
CN(c1ccccc1)S(=O)(=O)c1cccc(NC(=O)c2ccncc2)c1 | -1% | -11% | 1% | 10µM* | ? | ?
CCC(=O)NC(c1cccs1)c1ccc2cccnc2c1O (stereo not given) | 0% | 2.3µM* | -7% | 3.5µM* | -101* | ?
O=C(CCl)Nc1nc(-c2ccco2)c(-c2ccco2)s1 | 0.4µM* | -12% | -29% | ? | -69* | 0%
COC(=O)c1[nH]c2cc(C)ccc2c1NC(=O)CN1CCOCC1 | 16% | 11% | -1% | 13% | -30 | -6%
CCc1nnc(NC(=O)CSc2ccc(-c3ccccc3OC)nn2)s1 | 1% | -10% | 0% | 19% | 32 | 13%
C=C1C(=O)[C@]23C[C@H]1CC[C@H]2[C@]1(C)[C@@H](OC(C)=O)CC[C@@](C)(C(=O)OC)[C@H]1C[C@@H]3OC(C)=O | · | · | · | · | -100* | ·
O=[N+]([O-])c1cccc(/C=C/c2nc[nH]c2[N+](=O)[O-])c1 | 0% | ? | -1% | 4% | -21 | 1.5µM*
COc1cccc(N2CCN(C(=O)c3ccc(OC)c(S(=O)(=O)NC4CC4)c3)CC2)c1 | · | · | · | · | 43 | ·
O=C(NCc1ccncc1)c1cn(-c2ccccc2)nc1-c1cccnc1 | -6% | 15µM* | -1% | 1% | 11 | ?
Nc1nc(SCC(=O)N2CCN(c3ccc(F)cc3)CC2)n[nH]1 | -1% | -10% | 7% | 29% | -32 | -19%
CCOP(=O)(OCC)C(NC(=O)Cc1ccccc1)C(Cl)(Cl)Cl (stereo not given) | 2% | -26% | 0% | 18% | -33 | 12%
Cc1oc(-c2ccc(C(=O)Nc3ccc(F)cc3F)cc2)nc1COc1ccccc1 | -1% | · | · | · | ? | ·
Cc1ccc(S(=O)(=O)N2CCC(=O)N(CCOCc3ccc(Cl)cc3)CC2)cc1 | -2% | -7% | -3% | ? | -24 | -19%
CCCCCCC(O)(c1ccc(OC)cc1)C(CN1CCOCC1)c1ccccc1 (stereo not given) | -10% | 1.9µM* | -8% | ? | -69* | 10µM*
S=c1nc(-c2ccccc2)n(Cc2cccnc2)c2c1CCCC2 | ? | -8% | 0% | 13% | · | -42%
CS(=O)(=O)N1CCC(C(=O)NCc2ccncc2)CC1 | 1% | -3% | 1% | -6% | -8 | 20%
O=C(CCl)N=c1sccn1Cc1cccc2ccccc12 | 25µM* | ? | -1% | 3.5µM* | -100* | 1.5µM*
COc1cccc(N2CCN(S(=O)(=O)c3ccc(-c4ccno4)cc3OC)CC2)c1 | -1% | · | · | · | -20 | ·
COc1ccc(-c2cc(O)cc(O)c2)cc1 | 11% | 175% | -5% | -12% | 122 | ·
O=C(O)c1ccc(-[n+]2c(-c3ccccc3)cc(-c3ccccc3)cc2-c2ccccc2)cc1 | 0% | ? | -5% | -7% | 6 | ?
COC(=O)c1c(-c2c(Cl)cccc2Cl)noc1NC(=O)NN1CCCCC1 | -4% | 0.33µM* | 0% | -9% | -30 | 0.26µM*
COc1cc(NC(=O)CCc2c(C)noc2C)c(C(=O)O)cc1OC | · | · | · | · | -7 | ·
O=C(CNC(=S)N(Cc1ccccc1F)C1CCCCC1)NCC1CCCO1 (stereo not given) | 2% | ? | 0% | -13% | -61* | 11%
Oc1cc2c(cc1C(c1ccc(Cl)c(Cl)c1)N1CCCC1)OCO2 (stereo not given) | 0.5µM* | ? | -3% | -23% | -97* | ?
COc1ccccc1-c1nc(SCC(=O)NCc2ccc(C)cc2)c2c(=O)n(C)c(=O)n(C)c2n1 | ? | · | · | · | -15 | ·
SMILES | Sm TGR block | Pf growth 48h | SARS PLpro yeast | HCV inhibitor | HCMV antiviral | Pf growth 96h
CC(=O)Nc1ccc(-c2ccnc3c2CC(C(=O)NCc2ccccc2)O3)cc1 (stereo not given) | · | · | · | · | -64* | ·
N#Cc1nc(Cc2cccc3ccccc23)oc1N1CCOCC1 | -21% | ? | -1% | -14% | -13 | 2.1µM*
COc1ccc(NC(=O)C2CC(=O)N(c3ccccc3F)C2)cc1S(=O)(=O)N1CCCCC1 (stereo not given) | · | · | · | · | -25 | ·
CCOC(=O)CN(C(=O)Cn1nnc(-c2ccc(OC)cc2)n1)C(C(=O)NC1CCCC1)c1ccc(F)cc1 (stereo not given) | -5% | 13µM* | 8% | ? | 7 | 15µM*
O=C(COc1coc(CN2CCc3ccccc3C2)cc1=O)Nc1ccc(F)cc1F | 2% | -12% | 4% | ? | -11 | ?
COc1cc(OC)cc(-c2c(-c3cccs3)c3cc(-c4cccc5[nH]ccc45)ccc3n2C)c1 | -21% | 2.3µM* | -3% | ? | -8 | ?
CCc1[nH]nc2c1C(c1ccsc1)C(C#N)=C(N)O2 (stereo not given) | 6% | 4% | -40% | 17% | 3 | 10µM*
COC(=O)c1[nH]c2cccc(Cl)c2c1NC(=O)CN1CCCCC1C (stereo not given) | -2% | ? | 1% | -8% | -29 | 4.1µM*
COC(=O)C1=C(c2cccc(OCc3ccccc3)c2)C[C@@H]2CC[C@H]1N2C(=O)NCc1ccc(OC)cc1 | 2% | 7.4µM* | -2% | 22µM* | 18 | ?
Cc1[nH]c2ccccc2c1C(=O)CSc1nc2cc(S(=O)(=O)N3CCCCC3)ccc2o1 | 7% | ? | -5% | 7.1µM* | -39 | -6%
CC(=O)c1ccc(NC(=O)CN2CCN(c3ccccc3)CC2)cc1 | -14% | -2% | -4% | -1% | 11 | 123%
COCCNCC(=O)N1CCCCCC1 | 0% | -2% | -1% | 29% | 147 | 12µM*
O=C(NC(=S)N1CCN(c2ccc(C(F)(F)F)cc2[N+](=O)[O-])CC1)c1cccs1 | 1% | -6% | -39% | 7% | -23 | 4.1µM*
